The nature of experiment [1]: small molecules captured by biotinylated probe aFSTL3 – biochemical, small-molecule microarray, fluorescence 635/667, stem cell growth factor project, primary screen (AID 1064).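 Also: measures binding of the biotinylated anti-FSTL3 antibody to printed compounds.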 The note with it: higher = more signal.
Experiment [2] in a line: binders from COS7 lysate, DM2A8 probe, primary screen, torsin A project, cell lysate, small-molecule microarray, fluorescence 635/667 (AID 1065). The settings on record: higher = more signal, COS7 lysate expressing mutant human TOR1A.
A short description of experiment [3]: small molecules captured by biotinylated probe aFGF2 – biochemical, small-molecule microarray, fluorescence 635/667, stem cell growth factor project, primary screen (AID 1067).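 Also: measures binding of biotinylated aFGF2 protein to printed compounds on slides; z-score merges feature fluorescence and signal-to-noise across triplicate slides.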 The note with it: higher = more signal.
A short description of experiment [4]: small molecules captured by biotinylated probe aFGF10 – biochemical, small-molecule microarray, fluorescence 635/667, stem cell growth factor project, primary screen (AID 1071).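 Also: score merges 667 nm spot intensity and signal to noise from triplicate slides.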 The settings on record: higher = more signal.
Experiment [5] deals with Neurogenic locus notch homolog protein 2 (Homo sapiens) (UniProt Q04721). Nature of the experiment: small molecules binding Notch2 protein – biochemical, small-molecule microarray, 635 nm fluorescence, stem cell growth factors, primary screen (AID 1073). The settings on record: higher = more signal.
Chain of Neurogenic locus notch homolog protein 2 (Homo sapiens) (Q04721 whole entry, looked up, canonical isoform): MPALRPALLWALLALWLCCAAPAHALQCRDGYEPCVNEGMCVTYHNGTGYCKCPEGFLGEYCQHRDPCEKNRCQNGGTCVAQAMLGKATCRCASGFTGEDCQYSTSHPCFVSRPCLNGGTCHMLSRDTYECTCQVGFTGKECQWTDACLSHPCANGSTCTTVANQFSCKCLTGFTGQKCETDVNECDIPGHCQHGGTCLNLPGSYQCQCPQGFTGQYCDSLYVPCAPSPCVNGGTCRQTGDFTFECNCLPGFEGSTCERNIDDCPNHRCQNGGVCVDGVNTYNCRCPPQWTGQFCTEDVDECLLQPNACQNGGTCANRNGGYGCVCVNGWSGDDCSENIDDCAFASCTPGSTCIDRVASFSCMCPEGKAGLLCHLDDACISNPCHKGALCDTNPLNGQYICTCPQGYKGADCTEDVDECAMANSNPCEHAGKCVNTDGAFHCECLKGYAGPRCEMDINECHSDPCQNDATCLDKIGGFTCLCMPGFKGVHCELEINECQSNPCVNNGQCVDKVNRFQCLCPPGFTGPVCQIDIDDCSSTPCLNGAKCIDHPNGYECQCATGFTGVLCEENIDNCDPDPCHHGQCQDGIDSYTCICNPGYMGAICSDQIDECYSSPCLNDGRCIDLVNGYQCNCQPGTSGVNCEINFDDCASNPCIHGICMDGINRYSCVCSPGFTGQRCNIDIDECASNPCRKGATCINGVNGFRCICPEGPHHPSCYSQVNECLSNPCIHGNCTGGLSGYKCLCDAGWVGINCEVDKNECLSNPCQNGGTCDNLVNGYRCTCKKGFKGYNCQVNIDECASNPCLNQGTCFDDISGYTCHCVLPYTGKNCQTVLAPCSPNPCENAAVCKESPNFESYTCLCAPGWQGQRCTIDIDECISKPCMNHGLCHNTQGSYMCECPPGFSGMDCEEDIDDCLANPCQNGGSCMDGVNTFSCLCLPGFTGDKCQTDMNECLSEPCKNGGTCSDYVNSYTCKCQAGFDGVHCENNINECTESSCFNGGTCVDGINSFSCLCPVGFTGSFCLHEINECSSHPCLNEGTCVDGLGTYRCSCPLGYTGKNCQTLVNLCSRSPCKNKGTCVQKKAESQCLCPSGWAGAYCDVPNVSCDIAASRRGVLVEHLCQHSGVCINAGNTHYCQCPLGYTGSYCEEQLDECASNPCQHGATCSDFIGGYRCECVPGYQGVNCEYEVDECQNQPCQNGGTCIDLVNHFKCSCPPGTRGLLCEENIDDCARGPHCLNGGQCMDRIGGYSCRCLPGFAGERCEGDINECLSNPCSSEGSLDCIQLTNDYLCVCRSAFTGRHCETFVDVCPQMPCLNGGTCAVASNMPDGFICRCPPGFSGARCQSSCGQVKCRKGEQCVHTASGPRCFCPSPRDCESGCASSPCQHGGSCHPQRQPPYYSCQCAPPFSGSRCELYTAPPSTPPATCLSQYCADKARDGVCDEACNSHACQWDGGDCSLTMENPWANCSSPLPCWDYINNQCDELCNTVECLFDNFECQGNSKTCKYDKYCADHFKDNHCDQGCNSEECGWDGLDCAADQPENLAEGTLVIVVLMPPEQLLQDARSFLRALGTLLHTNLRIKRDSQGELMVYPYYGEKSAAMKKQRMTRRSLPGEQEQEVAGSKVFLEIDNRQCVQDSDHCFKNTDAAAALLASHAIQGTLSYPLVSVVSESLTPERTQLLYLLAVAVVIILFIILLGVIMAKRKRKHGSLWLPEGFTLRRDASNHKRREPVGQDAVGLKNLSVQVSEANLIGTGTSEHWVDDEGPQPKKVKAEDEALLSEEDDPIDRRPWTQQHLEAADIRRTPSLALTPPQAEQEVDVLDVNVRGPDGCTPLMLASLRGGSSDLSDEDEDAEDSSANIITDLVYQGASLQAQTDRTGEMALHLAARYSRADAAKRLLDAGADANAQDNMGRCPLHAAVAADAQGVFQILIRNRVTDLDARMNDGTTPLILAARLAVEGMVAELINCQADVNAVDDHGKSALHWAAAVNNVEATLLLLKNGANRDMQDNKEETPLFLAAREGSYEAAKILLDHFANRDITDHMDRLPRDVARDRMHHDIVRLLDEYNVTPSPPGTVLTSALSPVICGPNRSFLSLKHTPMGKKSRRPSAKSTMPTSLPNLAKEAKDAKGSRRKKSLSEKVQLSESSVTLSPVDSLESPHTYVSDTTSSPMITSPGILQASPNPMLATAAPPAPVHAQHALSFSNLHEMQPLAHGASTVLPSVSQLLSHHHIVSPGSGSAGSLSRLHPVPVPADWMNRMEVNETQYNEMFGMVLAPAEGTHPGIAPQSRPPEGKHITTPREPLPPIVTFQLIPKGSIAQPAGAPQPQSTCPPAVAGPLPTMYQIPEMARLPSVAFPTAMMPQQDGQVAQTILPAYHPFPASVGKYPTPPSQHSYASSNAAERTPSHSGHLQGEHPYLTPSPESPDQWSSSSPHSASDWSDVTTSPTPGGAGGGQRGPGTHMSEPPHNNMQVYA
Experiment [6] addresses Pro-neuregulin-1, membrane-bound isoform (Homo sapiens) (UniProt Q02297). Nature of the experiment: small molecules binding neuregulin-1 protein – biochemical, small-molecule microarray, fluorescence 635/667, psychiatric disease protein project, primary screen (AID 1075).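 Also: score combines 667 nm spot fluorescence with signal to noise.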 The settings on record: NRG1 binding, 635 nm fluorescence, higher = more signal.
Experiment [7] deals with Neuregulin-1 EGF-like domain. Nature of the experiment: small molecules binding NRG1 EGF domain – biochemical, small-molecule microarray, 635 nm fluorescence, primary screen (AID 1081).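 Also: binding of the protein to compounds printed on small-molecule microarray slides.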 The note with it: higher = more signal.
A short description of experiment [8]: FRG1 expression reporter modulators in myotubes – cell-based, C2C12 myotubes, firefly/Renilla luciferase, luminescence, FRG1 inhibition for FSHD, primary screen (AID 1084). The note with it: FRG1 promoter luciferase, higher = more signal, called active from +8 up or from −8 down.
A short description of experiment [9]: small molecules captured by biotinylated probe aFST – biochemical, small-molecule microarray, fluorescence 635/667, stem cell growth factor project, primary screen (AID 1086).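 Also: score merges 667 nm fluorescence with signal-to-noise of each printed compound spot.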 The settings on record: higher = more signal.
A short description of experiment [10]: binders of probe aHhip on microarray, primary screen, stem cell growth factor project, biochemical, small-molecule microarray, fluorescence 635/667 (AID 1087).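 Also: score merges spot fluorescence at 667nm with spot signal to noise ratio.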 The note with it: higher = more signal.
The test system of experiment [11] is PRMT1 (protein arginine N-methyltransferase 1). Nature of the experiment: small molecules binding arginine methyltransferase PRMT1 – biochemical, small-molecule microarray, 635 nm fluorescence, primary screen (AID 1088).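 Also: binding of Prmt1 protein to compounds spotted on small-molecule microarray slides.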 The settings on record: higher = more signal.
Experiment [12] is described as follows: growth effects on S. cerevisiae YJM789 – YJM789 clinical isolate, OD600, 24 h, basal, primary screen (AID 1089).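 Also: growth of clinical yeast isolate S. cerevisiae YJM 789 seeded 1000 cells per well; test concentration not given here.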 The note with it: higher = more signal, called active from +8 up or from −8 down.
The nature of experiment [13]: S. pombe growth modifiers, basal conditions – strain 972, OD600, 24 h, no modulator, primary screen (AID 1090).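 Also: basal condition with compound alone and no growth modifier present; test concentration not given here.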 The settings on record: S. pombe 972 growth, higher = more signal, called active from +8 up or from −8 down.
Experiment [14] is described as follows: budding yeast growth modifiers under rapamycin – strain BY4716, OD600, 96 h, primary screen (AID 1091). Also: test concentration not given here. The settings on record: S. cerevisiae BY4716 + rapamycin, higher = more signal, called active from +8 up or from −8 down.
Experiment [15] addresses Torsin-1A-interacting protein 2 (Homo sapiens) (UniProt Q8NFQ8). Nature of the experiment: small molecules binding lysate-expressed LULL1 – cell lysate, human LULL1 lysate, 635/667 nm fluorescence, primary screen (AID 1092).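 Also: probe is lysate of COS7 cells overexpressing human LULL1; score merges per-feature 667 nm fluorescence with signal-to-noise.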 The note with it: small-molecule microarray, hLULL1 lysate binding, 635 nm fluorescence; higher = more signal.
A short description of experiment [16]: optical density change of DRC41 E. coli – strain DRC41, OD650, 24 h, E. coli filamentation project, primary screen (AID 1093).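 Also: MC1000 strain lacking acrAB efflux and sulA so SOS filamentation is blocked; test concentration not given here.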 The settings on record: E. coli DRC41 growth, higher = more signal, called active from +8 up or from −8 down.
A short description of experiment [17]: probe aLefty2 binding to arrayed compounds – biochemical, biotinylated probe, 635/667 nm fluorescence, primary screen (AID 1094).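 Also: score merges spot fluorescence near 667 nm with spot signal-to-noise ratio.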 The note with it: small-molecule microarray, higher = more signal.
Experiment [18] relates to Noggin (protein binding on small-molecule microarray). Nature of the experiment: small molecules binding Noggin protein – biochemical, 635/667 nm fluorescence, primary screen (AID 1095).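 Also: score merges 667 nm feature fluorescence with signal to noise over triplicate slides.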 The note with it: 635 nm fluorescence, higher = more signal.
The target in experiment [19] is Neurogenic locus notch homolog protein 3 (Homo sapiens) (UniProt Q9UM47). Nature of the experiment: small molecules binding NOTCH3 protein – biochemical, 635/667 nm fluorescence, primary screen (AID 1096). The note with it: small-molecule microarray, 635 nm fluorescence, higher = more signal.
Experiment [20] can be described thus: probe aEGFR binding to arrayed compounds – biochemical, biotinylated probe, 635/667 nm fluorescence, primary screen (AID 1097).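 Also: probe is a biotinylated anti-EGFR antibody binding compounds printed on slides; score combines fluorescence near 667 nm and signal to noise of each spot.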 The settings on record: small-molecule microarray, higher = more signal.

Active and inactive are the calls of the source.

Chain of Torsin-1A-interacting protein 2 (Homo sapiens) (Q8NFQ8 whole entry, looked up): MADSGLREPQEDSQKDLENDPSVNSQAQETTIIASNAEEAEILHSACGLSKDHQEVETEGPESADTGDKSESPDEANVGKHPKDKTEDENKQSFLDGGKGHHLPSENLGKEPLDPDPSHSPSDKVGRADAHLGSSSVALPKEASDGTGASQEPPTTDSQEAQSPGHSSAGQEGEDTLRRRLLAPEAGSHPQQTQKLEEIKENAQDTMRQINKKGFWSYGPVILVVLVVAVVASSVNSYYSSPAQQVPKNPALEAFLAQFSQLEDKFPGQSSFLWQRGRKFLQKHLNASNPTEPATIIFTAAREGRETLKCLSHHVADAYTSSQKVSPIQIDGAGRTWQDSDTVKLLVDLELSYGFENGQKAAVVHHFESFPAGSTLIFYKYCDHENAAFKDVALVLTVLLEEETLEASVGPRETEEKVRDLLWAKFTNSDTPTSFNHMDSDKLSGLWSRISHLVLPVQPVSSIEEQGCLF
Chain of Pro-neuregulin-1, membrane-bound isoform (Homo sapiens) (Q02297 whole entry, looked up, the tested form may be a part, canonical isoform): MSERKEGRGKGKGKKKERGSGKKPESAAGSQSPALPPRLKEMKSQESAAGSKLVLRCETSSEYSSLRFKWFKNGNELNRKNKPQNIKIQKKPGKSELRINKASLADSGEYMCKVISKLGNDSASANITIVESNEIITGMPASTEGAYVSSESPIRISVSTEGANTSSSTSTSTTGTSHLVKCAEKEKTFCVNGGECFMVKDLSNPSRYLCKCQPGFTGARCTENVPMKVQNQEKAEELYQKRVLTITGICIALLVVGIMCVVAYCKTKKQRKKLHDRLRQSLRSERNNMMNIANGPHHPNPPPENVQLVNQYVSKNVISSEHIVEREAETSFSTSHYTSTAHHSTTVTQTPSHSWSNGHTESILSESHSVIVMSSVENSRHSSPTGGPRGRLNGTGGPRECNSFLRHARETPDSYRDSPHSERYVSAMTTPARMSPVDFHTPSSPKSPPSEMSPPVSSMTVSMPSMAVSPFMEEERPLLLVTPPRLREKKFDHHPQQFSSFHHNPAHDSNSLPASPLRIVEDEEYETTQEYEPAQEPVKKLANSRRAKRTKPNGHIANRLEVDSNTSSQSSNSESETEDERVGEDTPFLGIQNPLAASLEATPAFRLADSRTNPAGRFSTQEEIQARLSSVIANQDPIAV

Take `CC(C)[C@H]1COC(=O)N1C(=O)[C@H]1[C@@H](c2ccccc2)N(c2ccccc2)O[C@@H]1C`: the composite z-score in experiment [1] is -0.385; in [2], 0.182; in experiment [3], -0.204; in experiment [4] it was 0.488; in [5], 1.14; in experiment [6], 0.182. The composite z-score was 0.974 in experiment [7]; 0.301 in [9]; -0.367 in experiment [10]; 0.842 in experiment [11]; 1.29 in [15]; -0.0023 in experiment [17]. Moreover, the composite z-score is 0.403 in [18], 0.757 in experiment [19] and -0.12 in experiment [20]. The z-score in experiment [8] was -0.803 (inactive); in experiment [12] it was -0.384 (inactive); in experiment [13], -2.87 (inactive); in experiment [14] it was 0.0611 (inactive); in experiment [16] it was 0.874 (inactive).
Consider `C=C(COC)C(=O)CC[C@@H](OC(=O)c1ccccc1-c1ccccc1C(=O)O)c1ccc(CO)o1`, for which the composite z-score in [1] was -0.229; in experiment [2], 1.23; in [3] it was -0.0449; in experiment [4], -0.177; in experiment [5], 0.187; in experiment [6] it was 0.982. Also, the composite z-score is 1.36 in experiment [7]; -0.551 in experiment [9]; -0.0994 in experiment [10]; 1.38 in [11]; 2.4 in experiment [15]; -0.215 in [17]. The composite z-score in experiment [18] is 1.63; in [19], 0.314; in experiment [20] it was -0.0512. Also, the z-score was -3.75 (inactive) in experiment [8]; -24.5 (active) in experiment [12]; -20.5 (active) in [13]; -4.45 (inactive) in [14]; -0.177 (inactive) in experiment [16].
For the compound `CC(C)C(O)C1C=CC2C(=O)N(C)C(=O)C2N1N1CCCCC1` (stereo not given), the composite z-score is -0.201 in experiment [1]; -0.145 in experiment [2]; -0.0412 in experiment [3]; 0.651 in experiment [4]; 1.51 in [5]; 0.856 in experiment [6]. In addition, the composite z-score was 1.24 in [7]; 0.772 in [9]; -0.0391 in experiment [10]; 0.594 in experiment [11]; 3.58 in [15]; 0.169 in [17]. For the same compound, the composite z-score was determined as 0.315 in [18], 0.217 in experiment [19] and 0.0635 in [20]. Also, the z-score in experiment [8] is 0.554 (inactive); in experiment [12], 0.252 (inactive); in experiment [13], 0.891 (inactive); in [14] it was -0.199 (inactive); in [16] it was -1.46 (inactive).
For the compound `C=C(CCCC)C(=O)CC[C@@H](OC(=O)c1ccccc1-c1ccccc1C(=O)O)c1ccc(CO)o1`, the composite z-score in experiment [1] was -0.241; in [2], -0.141; in [3], -0.0291; in [4], 0.45; in experiment [5] it was 0.629; in experiment [6], 0.504. Further, the composite z-score in experiment [7] turned out to be 0.989; in [9], 0.137; in experiment [10], 0.192; in [11], 1.56; in experiment [15], 0.779; in experiment [17] it was 0.0202. In addition, the composite z-score in experiment [18] turned out to be 1.24; in experiment [19], 0.534; in experiment [20] it was 0.0068. Moreover, the z-score in experiment [8] was -0.161 (inactive); in experiment [12], -0.516 (inactive); in experiment [13], -0.0561 (inactive); in experiment [14], -0.667 (inactive); in experiment [16] it was 0.122 (inactive).
For the compound `CCCC[C@H]1OB(O)C[C@H]2C1=C(COc1ccccc1)C[C@H]1C(=O)N(Cc3ccccc3)C(=O)[C@H]12`, the composite z-score is -0.331 in [1]; -0.413 in experiment [2]; -0.0434 in experiment [3]; 0.418 in experiment [4]; 0.0238 in experiment [5]; 0.117 in experiment [6]. Moreover, the composite z-score in [7] is 1.07; in experiment [9], -0.0344; in experiment [10], 0.0623; in [11] it was 0.385; in experiment [15] it was 1.33; in experiment [17] it was -0.121. Besides, the composite z-score in [18] was 1.51; in experiment [19], 0.862; in experiment [20], -0.0828. Moreover, the z-score was 0.132 (inactive) in [8]; -1.87 (inactive) in experiment [12]; -1.54 (inactive) in experiment [13]; -1.6 (inactive) in experiment [14]; 0.194 (inactive) in experiment [16].

(Values after PubChem BioAssay.)
